# Test results: PubChem BioAssay (NCATS)
# Values joined by “and” are separate entries in the source; they are usually repeats but may differ in a detail not shown here. Equal entries are not always repeated. Inconclusive results are not listed. Where a call stands in place of a potency, no number is given. Active and inactive are the calls of the source. Calls come from the whole dose curve; as a rule, active = well fitted cell-killing curve with a large enough effect; inconclusive = small, poorly fitted or top-dose-only effect, or effect the other way; inactive = flat fitted curve, though single readings scatter.
# Legend:
# Assay in all cases: Primary qHTS to identify gynecologic anti-cancer compounds using libraries of approved drugs and bioactive compounds (AID 1345084); note: nearly all actives have a fitted effect of over 55% in size
# CAOV3 = conditions: Gynecologic cancer cell panel viability, ATPlite luminescence, 48 h; series mostly up to 57.5 µM
# Summary of the method: (§1)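 48 h compound exposure at 37 C, 5% CO2; five-point qHTS. ATPlite luminescence readout of cell ATP.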
# Es-2 = conditions: Gynecologic cancer cell panel viability, ATPlite luminescence, 48 h; series mostly up to 57.5 µM
# Summary of the method: as §1
# Hek293T = conditions: Gynecologic cancer cell panel viability, ATPlite luminescence, 48 h, control line for the selectivity index; series mostly up to 57.5 µM
# Summary of the method: as §1
# OV90 = conditions: Gynecologic cancer cell panel viability, ATPlite luminescence, 48 h; series mostly up to 57.5 µM
# Summary of the method: as §1
# Tov-21-G = conditions: Gynecologic cancer cell panel viability, ATPlite luminescence, 48 h; series mostly up to 57.5 µM
# Summary of the method: as §1
# CASKI = conditions: Gynecologic cancer cell panel viability, ATPlite luminescence, 48 h; series mostly up to 57.5 µM
# Summary of the method: as §1
# HeLa = conditions: Gynecologic cancer cell panel viability, ATPlite luminescence, 48 h; series mostly up to 57.5 µM
# Summary of the method: as §1
# JEG-3 = conditions: Gynecologic cancer cell panel viability, ATPlite luminescence, 48 h; series mostly up to 57.5 µM
# Summary of the method: as §1
# PA-1 = conditions: Gynecologic cancer cell panel viability, ATPlite luminescence, 48 h; series mostly up to 57.5 µM
# Summary of the method: as §1
# SKOV3 = conditions: Gynecologic cancer cell panel viability, ATPlite luminescence, 48 h; series mostly up to 57.5 µM
# Summary of the method: as §1
# Potency is the fitted concentration of half-maximal effect.
SMILES,Potency (CAOV3),Potency (Es-2),Potency (Hek293T),Potency (OV90),Potency (Tov-21-G),Potency (CASKI),Potency (HeLa),Potency (JEG-3),Potency (PA-1),Potency (SKOV3)
O=c1c(-c2ccc(O)cc2)coc2cc(O)cc(O)c12,inactive,inactive,inactive,inactive,3.98 µM (active),,,,,
Clc1ccc(C(c2ccccc2Cl)C(Cl)Cl)cc1 (centres undefined),,inactive,inactive,inactive,inactive,inactive,inactive,inactive,inactive,inactive
COc1ccc(C2CNC(=O)C2)cc1OC1CCCC1 (centres undefined),,inactive,inactive,inactive,inactive,inactive,inactive,inactive,inactive,inactive
Cc1cn([C@H]2C[C@H](N=[N+]=[N-])[C@@H](CO)O2)c(=O)[nH]c1=O,inactive,inactive,inactive,inactive,inactive,,inactive,inactive,,inactive
CC(C)NCC(O)c1ccc(O)c(O)c1 (centres undefined),inactive,inactive,inactive,,inactive,inactive,inactive,inactive,,inactive
COC(=O)Nc1nc2ccc(C(=O)c3cccs3)cc2[nH]1,inactive,0.282 µM (active),,7.08 µM (active),,,0.158 µM (active),0.355 µM (active),224 nM (active),
CC(C)C(=O)Nc1ccc([N+](=O)[O-])c(C(F)(F)F)c1,inactive,inactive,,,inactive,inactive,inactive,,,
Nc1nc2c(ncn2COC(CO)CO)c(=O)[nH]1,,inactive,inactive,inactive,inactive,inactive,inactive,inactive,inactive,inactive
COc1ccccc1OCC(O)CN1CCN(CC(=O)Nc2c(C)cccc2C)CC1 (centres undefined),,inactive,inactive,inactive,inactive,inactive,inactive,inactive,inactive,inactive
NC12CC3CC(CC(C3)C1)C2,,inactive,inactive,inactive,inactive,inactive,inactive,inactive,inactive,inactive
COc1ccccc1N1CCN(CC(O)COc2cccc3ccccc23)CC1 (centres undefined),12.6 µM (active),25.1 µM (active),31.6 µM (active),,,14.1 µM (active),,,3550 nM (active),1.78 µM (active)
O=C1c2c(O)ccc(O)c2C(=O)c2c(NCCNCCO)ccc(NCCNCCO)c21,3.16 µM (active),,10 µM (active),28.2 µM (active),28.2 µM (active),2.82 µM (active),15.8 µM (active),11.2 µM (active),,
Cn1c(=O)c2c(ncn2C)n(C)c1=O,,inactive,inactive,inactive,inactive,inactive,inactive,inactive,inactive,inactive
O=C(c1ccc(F)cc1)C1CCN(CCn2c(=O)[nH]c3ccccc3c2=O)CC1,,inactive,inactive,inactive,inactive,inactive,inactive,inactive,inactive,inactive
CC(=O)OCC(CCn1cnc2cnc(N)nc21)COC(C)=O,,inactive,inactive,inactive,inactive,inactive,inactive,inactive,inactive,inactive
COc1nc(C)nc(Cl)c1NC1=NCCN1,,inactive,inactive,inactive,inactive,inactive,inactive,inactive,inactive,inactive
NS(=O)(=O)c1cc2c(cc1Cl)NCNS2(=O)=O,,inactive,inactive,inactive,inactive,inactive,inactive,inactive,inactive,inactive
Clc1ccc2c(c1)C(N1CCNCC1)=Nc1ccccc1O2,,inactive,inactive,inactive,inactive,inactive,inactive,inactive,inactive,inactive
CC12CC3CC(C)(C1)CC(N)(C3)C2,,inactive,inactive,inactive,inactive,inactive,inactive,inactive,inactive,inactive
CCc1cccc2c3c([nH]c12)C(CC)(CC(=O)O)OCC3 (centres undefined),,inactive,inactive,inactive,inactive,inactive,inactive,inactive,inactive,inactive
O=c1[nH]cc(F)c(=O)[nH]1,inactive,inactive,inactive,inactive,,inactive,inactive,,,inactive
COc1cc2c(c(OC)c1OC)-c1ccc(OC)c(=O)cc1[C@@H](NC(C)=O)CC2,inactive,,,0.282 µM (active),,,,,,
CC#C[C@]1(O)CC[C@H]2[C@@H]3CCC4=CC(=O)CCC4=C3[C@@H](c3ccc(N(C)C)cc3)C[C@@]21C,inactive,inactive,inactive,inactive,inactive,inactive,,inactive,inactive,inactive
CC[C@@]1(O)C(=O)OCc2c1cc1n(c2=O)Cc2cc3c(CN(C)C)c(O)ccc3nc2-1,,2 µM (active),8.91 µM (active),,31.6 µM (active),1.26 µM (active) and 4.47 µM (active),inactive,,447 nM (active) and 1.58 µM (active),14.1 µM (active)
CCCCc1oc2ccccc2c1C(=O)c1cc(I)c(OCCN(CC)CC)c(I)c1,,inactive,inactive,inactive,inactive,inactive,inactive,inactive,inactive,
Cc1ccc(-c2cc(C(F)(F)F)nn2-c2ccc(S(N)(=O)=O)cc2)cc1,,inactive,inactive,inactive,inactive,inactive,inactive,inactive,inactive,inactive
